Among the data in PubChem BioAssay (NCI) are growth values, retold here.

Compounds without any hit were thinned out: in the full panel of roughly 83,000, 20% have a hit.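 Results are percent growth after 48 hours of single-concentration exposure. 100 means growth as in untreated cells, lower positive values show inhibition; negative values down to -100 show cell death.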 A number with no mark means an inactive call. The source made the active and inactive calls. Rule for the calls: active = growth percent below 10; inactive = the rest.

Some test systems named below: HCT-15 colon; HT29 colon; SNB-75 CNS; SNB-19 CNS; U251 CNS; PC-3 prostate; SK-MEL-5 melanoma; UACC-62 melanoma; LOX IMVI melanoma; SK-MEL-28 melanoma.
Common to all, as to assay: NCI-60 one-dose screen, 48 h (100 = growth as untreated, 0 = no growth, -100 = all killed)
Holding throughout (settings): 10 µM

For the molecule `C1CN(CC2CCC(CN3CCOCC3)O2)CCO1` (stereo not given), the growth in the test with HCT-15 colon is 101%; in the test with HT29 colon, 102%; in the test with SNB-75 CNS, 96.5%; in the test with SNB-19 CNS it was 105%; in the test on U251 CNS it was 108%; in the test on PC-3 prostate, 105%. Further, the growth with SK-MEL-5 melanoma was 105%; in the test on UACC-62 melanoma, 106%; in the test with LOX IMVI melanoma it was 93.2%; in the test on SK-MEL-28 melanoma, 105%.

Regarding `CCCN1CN2C(=O)N3CN(CCC)CN4C(=S)N(C1)C2C34` (stereo not given), the growth is 98.2% with HCT-15 colon; 99.5% in the test on HT29 colon; 81% in the test on SNB-75 CNS; 101% in the test on SNB-19 CNS; 97.3% in the test with U251 CNS; 91.5% in the test with PC-3 prostate. Further, the growth is 107% in the test on SK-MEL-5 melanoma, 98% in the test with UACC-62 melanoma, 103% with LOX IMVI melanoma and 93.4% with SK-MEL-28 melanoma.

`Cc1ccc(S(=O)(=O)N(C)CCCCCC(=O)O)cc1`: the growth in the test on HCT-15 colon is 97.8%; with HT29 colon, 92.5%; in the test on SNB-75 CNS, 94%; in the test with SNB-19 CNS it was 108%; with U251 CNS, 104%; in the test with PC-3 prostate it was 98.2%. In addition, the growth with SK-MEL-5 melanoma was 105%; with UACC-62 melanoma, 106%; in the test with LOX IMVI melanoma it was 95.4%; in the test on SK-MEL-28 melanoma, 105%.

As for `N#Cc1c(-c2ccc(Cl)cc2)csc1NC(=O)Nc1ccc(Cl)c(C(F)(F)F)c1`, the growth was 4.52% (active) in the test with HCT-15 colon; 1.62% (active) in the test on HT29 colon; 36.5% in the test with SNB-75 CNS; 31.6% in the test on SNB-19 CNS; 2.57% (active) with U251 CNS; 1.89% (active) in the test on PC-3 prostate. Moreover, the growth with SK-MEL-5 melanoma is -24.2% (active); with UACC-62 melanoma, 16.2%; in the test on LOX IMVI melanoma, 11.7%; with SK-MEL-28 melanoma, 28.4%.

Consider `COc1cc(-c2nn(-c3cccc(NC(=O)CCN4CCN(c5ccccc5)CC4)c3)cc2-c2ccncc2)ccc1Cl`, for which the growth in the test with HCT-15 colon is 20.8%; in the test on HT29 colon it was 4.96% (active); in the test on SNB-75 CNS, 36.8%; in the test with SNB-19 CNS, 35.9%; with U251 CNS, 17.2%; in the test with PC-3 prostate it was 22%. Besides, the growth in the test on SK-MEL-5 melanoma is 22%; in the test on UACC-62 melanoma, 26.6%; with LOX IMVI melanoma it was 6.98% (active); with SK-MEL-28 melanoma, 28.9%.

In the case of `CCOC(=O)C(C)(c1ccccc1)c1ccccc1`, the growth in the test with HCT-15 colon is 104%; in the test with HT29 colon, 96.2%; in the test on SNB-75 CNS, 94.2%; in the test with SNB-19 CNS it was 99.3%; with U251 CNS, 104%; with PC-3 prostate it was 97.8%. Moreover, the growth is 108% with SK-MEL-5 melanoma, 102% with UACC-62 melanoma, 102% in the test with LOX IMVI melanoma and 111% with SK-MEL-28 melanoma.

With `OCC1OC(n2cnc3c(NCc4ccco4)ncnc32)C(O)C1O` (stereo not given), the growth in the test with HCT-15 colon was 6.12% (active); in the test with HT29 colon, 23.3%; in the test on SNB-75 CNS, 14.7%; with SNB-19 CNS it was 28.5%; in the test with U251 CNS it was 43.7%; in the test with PC-3 prostate it was 22%. Besides, the growth was 23.7% in the test on SK-MEL-5 melanoma, 32.5% in the test on UACC-62 melanoma, -63.7% (active) in the test with LOX IMVI melanoma and 68.1% in the test with SK-MEL-28 melanoma.

Take `O=C1c2ccccc2C(=O)c2c1ccc(C(Br)Br)c2[N+](=O)[O-]`: the growth was 38.3% with HCT-15 colon; 46.1% in the test with HT29 colon; 109% in the test on SNB-75 CNS; 60.9% in the test on SNB-19 CNS; 9.58% (active) in the test on U251 CNS; 19.2% with PC-3 prostate. In addition, the growth with SK-MEL-5 melanoma was 60.8%; with UACC-62 melanoma it was 27.6%; in the test on LOX IMVI melanoma, -65.3% (active); with SK-MEL-28 melanoma, 102%.

On to `O=C(CCCCC(=O)Oc1c(Cl)cc(Cl)cc1[N+](=O)[O-])Oc1c(Cl)cc(Cl)cc1[N+](=O)[O-]`, for which the growth is 100% in the test with HCT-15 colon; 103% in the test on HT29 colon; 93.9% with SNB-75 CNS; 105% in the test with SNB-19 CNS; 98% in the test on U251 CNS; 104% in the test on PC-3 prostate. The growth in the test on SK-MEL-5 melanoma is 102%; in the test on UACC-62 melanoma, 102%; with LOX IMVI melanoma, 92%; with SK-MEL-28 melanoma it was 111%.

Consider `Nc1nc(-c2ccc(Cl)cc2)cc(-c2cc3ccccc3oc2=O)n1`, for which the growth is 102% in the test on HCT-15 colon; 93.5% in the test with HT29 colon; 68.4% with SNB-75 CNS; 94% with SNB-19 CNS; 99.4% with U251 CNS; 97.8% in the test on PC-3 prostate. For the same molecule, the growth is 91.2% in the test with SK-MEL-5 melanoma, 92.5% in the test on UACC-62 melanoma, 92.8% in the test on LOX IMVI melanoma and 110% with SK-MEL-28 melanoma.

`c1ccc(CSc2ncccc2-c2nnc(SCCN3CCOCC3)o2)cc1`: the growth in the test on HCT-15 colon is 105%; with HT29 colon, 111%; in the test with SNB-75 CNS, 79.6%; in the test on SNB-19 CNS, 115%; in the test with U251 CNS it was 117%; in the test on PC-3 prostate it was 111%. Besides, the growth in the test on SK-MEL-5 melanoma was 102%; in the test with UACC-62 melanoma, 113%; with LOX IMVI melanoma, 108%; in the test on SK-MEL-28 melanoma, 107%.

With `CCNCC(=O)Nc1ccc(C(=O)OCC)cc1`, the growth in the test on HCT-15 colon is 104%; in the test with HT29 colon it was 90.7%; with SNB-75 CNS, 86.6%; in the test with SNB-19 CNS, 109%; in the test on U251 CNS, 97.7%; with PC-3 prostate, 98.3%. In addition, the growth in the test with SK-MEL-5 melanoma was 108%; with UACC-62 melanoma, 99.2%; with LOX IMVI melanoma, 95%; in the test on SK-MEL-28 melanoma, 103%.

`CN(C)CCCN1c2ccccc2CCc2ccc(Cl)cc21`: the growth in the test with HCT-15 colon was 51.4%; with HT29 colon, 18.8%; in the test on SNB-75 CNS, 39.2%; in the test with SNB-19 CNS it was 96.1%; in the test with U251 CNS, 55.4%; in the test with PC-3 prostate, 40.8%. For the same molecule, the growth is -29.7% (active) in the test on SK-MEL-5 melanoma, 7.82% (active) in the test with UACC-62 melanoma, 56.9% with LOX IMVI melanoma and 36.9% in the test on SK-MEL-28 melanoma.
